Source: PubChem BioAssay
KCNQ2 pot: potentiators of rat KCNQ2 potassium channel | CHO-K1 KCNQ2, FluxOR thallium flux fluorescence; stronger effect = higher value | B-score at 10 µM | 310,000 compounds, 0.54% hits;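 active = fluorescence ratio B-score at least 3 SD of library B-scores, with initial fluorescence B-score within 3 of them, cut at about 5.3 in these data; same plate scores as AID 2156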;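 also: B-score of peak minus minimum over baseline fluorescence ratio after K+ and Tl+ stimulus; positive B-score means potentiation of KCNQ2 with more thallium influx and brighter signal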
Target sequence (O88943 whole entry, looked up): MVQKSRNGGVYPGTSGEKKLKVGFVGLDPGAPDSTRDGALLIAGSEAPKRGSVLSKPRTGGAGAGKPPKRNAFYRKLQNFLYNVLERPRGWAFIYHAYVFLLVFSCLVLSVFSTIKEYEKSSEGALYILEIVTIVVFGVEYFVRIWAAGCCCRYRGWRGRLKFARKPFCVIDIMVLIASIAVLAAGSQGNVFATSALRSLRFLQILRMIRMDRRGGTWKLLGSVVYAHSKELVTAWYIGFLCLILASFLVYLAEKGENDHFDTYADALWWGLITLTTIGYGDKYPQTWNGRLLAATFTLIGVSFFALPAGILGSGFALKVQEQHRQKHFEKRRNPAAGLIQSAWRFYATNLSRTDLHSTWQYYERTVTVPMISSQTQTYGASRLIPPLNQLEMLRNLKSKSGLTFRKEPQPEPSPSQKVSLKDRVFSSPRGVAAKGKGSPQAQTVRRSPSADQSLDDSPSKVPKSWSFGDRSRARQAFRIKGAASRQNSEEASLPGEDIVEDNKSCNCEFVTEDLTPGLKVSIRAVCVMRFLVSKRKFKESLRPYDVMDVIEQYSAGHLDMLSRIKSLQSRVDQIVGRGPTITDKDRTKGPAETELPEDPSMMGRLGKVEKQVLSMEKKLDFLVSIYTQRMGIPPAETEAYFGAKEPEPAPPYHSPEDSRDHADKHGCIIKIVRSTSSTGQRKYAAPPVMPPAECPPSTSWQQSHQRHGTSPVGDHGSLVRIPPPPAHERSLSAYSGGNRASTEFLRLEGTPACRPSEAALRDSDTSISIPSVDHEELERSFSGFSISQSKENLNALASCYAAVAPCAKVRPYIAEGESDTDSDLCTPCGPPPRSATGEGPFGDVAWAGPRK
KCNQ2 block: rat KCNQ2 potassium channel inhibitors, primary screen, cell-based, CHO-K1, FluxOR thallium flux, B-score; Potassium voltage-gated channel subfamily KQT member 2 (Rattus norvegicus), O88943; 20 min; stronger effect = lower value; B-score at 10 µM; 310,000 compounds, 1.1% hits;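 active = fluorescence ratio B-score at most minus 3 library SDs, with starting brightness B-score within 2 library SDs, cut at about -5.5 in these data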
Kir21 confirm: mouse Kir2.1 channel blockers, retest, confirmation, cell-based, FluxOR thallium flux, duplicate | shares compounds with KCNQ2 pot | Kir2.1-expressing cells, FluxOR thallium flux fluorescence; stronger effect = lower value | Tl flux remaining, % of negative control (stronger effect = lower value), % at 10 µM | 2,300 compounds, 41% hits;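 active = Primary-screen hit whose thallium flux fell at least 3 control SD below untreated wells in both duplicates, with normal baseline fluorescence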;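 also: 0% = blank wells without stimulus and 100% = stimulated no-compound controls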
HEK293 ctr: counter-screen for Kir2.1 inhibitors: effect in parental HEK293 cells. shares compounds with KCNQ2 pot. FluxOR thallium flux fluorescence; 0% = unstimulated blank wells. FluxOR signal as % of negative control (100 = no effect), % at 10 µM. 2,300 compounds, 19% hits. AID 2105;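 active = dye signal at least 3 control SD above or below untreated wells in both duplicates, raw fluorescence within 3, either direction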;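 also: percent is based on the flux ratio of peak minus minimum fluorescence over baseline F0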
CHO-K1 Tl ctr: nonspecific thallium flux increase in parental CHO-K1, confirmation, counter-screen for KCNQ2 potentiator project, cell-based, FluxOR thallium flux, duplicate | activity increase over 3SD of controls, % at 10 µM | AID 2282, 2010 | 1,200 compounds, 43% hits | parental CHO-K1 cells, FluxOR thallium flux fluorescence; zero = vehicle mean+3SD, 100% = vehicle-minus-blank window | shares compounds with KCNQ2 pot;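 active = signal rise of at least 3 SD above the untreated control mean, in both duplicate wells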;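 also: counter screen of KCNQ2 potentiator hits so any rise reflects channel-independent effects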
KCNQ1 sel pot: human KCNQ1 channel potentiation off-target, confirmation, selectivity assay for KCNQ2 potentiator project, cell-based, CHO, FluxOR thallium flux; shares compounds with KCNQ2 pot; CHO KCNQ1 stable, FluxOR thallium flux fluorescence; beyond 3SD, as % of vehicle-control signal; activation over 3SD threshold, % at 10 µM; 1,200 compounds, 28% hits;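 active = fluorescence ratio rise of at least 3 SD of vehicle wells above their mean, in both replicate wells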;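 also: 0% = vehicle mean plus 3 SD and 100% = vehicle minus unstimulated blank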
KCNQ2 pot conf: rat KCNQ2 channel potentiators, confirmation, cell-based, CHO, FluxOR thallium flux, duplicate; potentiation, less the hit threshold, % at 10 µM; CHO-KCNQ2 cells, FluxOR thallium flux fluorescence; shares compounds with KCNQ2 pot; 1,200 compounds, 68% hits;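 active = fluorescence ratio rising 3 SD or more over the vehicle control mean in both replicates, plus primary screen hit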;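 also: peak minus minimum thallium fluorescence divided by baseline after K/Tl stimulus; 0% = vehicle mean plus 3 SD and 100% = vehicle minus unstimulated blank difference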
Kir2-1 sel: mouse Kir2.1 channel activation off-target, confirmation, selectivity assay for KCNQ2 potentiator project, cell-based, HEK293, FluxOR thallium flux; 1,200 compounds, 2% hits; shares compounds with KCNQ2 pot; AID 2345, 2010; activity over 3SD threshold, % at 10 µM; HEK293 Kir2.1, FluxOR thallium flux fluorescence;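 active = fluorescence ratio rise of at least 3 SD above the vehicle-control mean, seen in both replicates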;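 also: 0% = vehicle mean plus 3 SD and 100% = vehicle minus no-stimulus blank window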
KCNQ2 W236L MoA: potentiators of retigabine-insensitive KCNQ2 W236L, mechanism study for KCNQ2 potentiator project, cell-based, rat KCNQ2 W236L, CHO, automated patch clamp; shares compounds with KCNQ2 pot; automated patch clamp current; current increase over 3SD of negative controls (%), stronger effect = higher value, % at 25 µM; 940 compounds, 10% hits; AID 2558, 2010;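 active = current increase at least 3 SD of the untreated controls above them in both duplicate recordings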
Active calls of the source: *; i = inactive; nt = not tested or not shown. Shown are actives, neighbours in structure and some others; about 1.6% of the full set was active somewhere.

SMILES	KCNQ2 pot	KCNQ2 block	Kir21 confirm	HEK293 ctr	others
COc1ccc(COCC(O)CN(Cc2ccco2)Cc2ccccc2O)cc1 (configuration not stated)	nt	i	nt	nt
CCc1nc(SCC(=O)c2ccccc2)c2c(=O)n(C)c(=O)n(C)c2n1	5.4*	i	i	i	CHO-K1 Tl ctr=-25;KCNQ1 sel pot=-19;KCNQ2 pot conf=5.8*;Kir2-1 sel=-23;KCNQ2 W236L MoA=i
Cc1ccc(NC(=O)NNC(=O)COc2ccc(Cl)cc2)cc1	0.66	i	nt	nt
COc1ccc(NC(=O)C(c2ccc(OC)cc2)N(C)C(=O)c2cnccn2)cc1 (configuration not stated)	6.4*	i	i	i	CHO-K1 Tl ctr=0.6*;KCNQ1 sel pot=-25;KCNQ2 pot conf=24*;Kir2-1 sel=-28;KCNQ2 W236L MoA=i
Cc1ccc(OCCNC(=O)CCc2nc3sc4c(c3c(=O)[nH]2)CCCC4)cc1	nt	i	nt	nt
Cc1ccc(-c2nc3ccccc3c(=O)n2CCCn2ccnc2)cc1	nt	i	nt	nt
O=C(NCCS(=O)(=O)N1CCN(c2ccccc2)CC1)c1ccc2c(c1)OCO2	nt	i	nt	nt
CC(C)CC(C(=O)NC1CCCCC1)N(Cc1cccs1)C(=O)c1snc(C(N)=O)c1N (configuration not stated)	nt	i	nt	nt
O=C(Cc1ccccc1)Nc1ccc2c(c1)CCC2	6.5*	i	i	i	CHO-K1 Tl ctr=17*;KCNQ1 sel pot=-17;KCNQ2 pot conf=81*;Kir2-1 sel=-31;KCNQ2 W236L MoA=i
COc1ccc(CC(=O)Nc2ccc(S(=O)(=O)Nc3cc(OC)nc(OC)n3)cc2)cc1	nt	i	nt	nt
COc1cccc(Oc2nnnn2-c2ccccc2)c1	nt	i	nt	nt
CCCS(=O)(=O)N1CCCC(C(=O)c2cccc(Cl)c2)C1 (configuration not stated)	0.9	i	nt	nt
COCCCNC(=O)c1cccc(OC)c1OC	nt	i	nt	nt
Cc1ccc(C(CCN)c2ccco2)cc1 (configuration not stated)	nt	i	nt	nt
Cc1ccc(C(CCNC(C)c2cccs2)c2ccco2)cc1 (configuration not stated)	nt	i	36%*	i
CCOC(=O)CSCC(=O)Nc1nnc(-c2cccc([N+](=O)[O-])c2)s1	1.6	i	nt	nt
O=C(COc1ccccc1)Nc1ccc(CN2CCCCC2)cc1	nt	i	nt	nt
C=CCn1c(SCc2c(C)noc2C)nc2sc3c(c2c1=O)CCCC3	nt	i	nt	nt
Cc1cc(NS(=O)(=O)c2ccc(NC(=O)CSc3nnc(-c4ccco4)n3C)cc2)nc(C)n1	0.24	i	nt	nt
COc1cc2c(cc1NS(=O)(=O)N1CCCC1)oc1ccccc12	nt	i	nt	nt
Cc1ccc(C23CC4CC(CC(CN)(C4)C2)C3)cc1	nt	i	39%*	i
Fc1cccc(-c2cc3nc4c(c(NCc5ccco5)n3n2)CCCC4)c1	nt	i	nt	nt
C/C=C(\C)C(=O)OC1c2c(ccc3ccc(=O)oc23)OC(C)(C)C1OC(C)=O (configuration not stated)	1.3	i	nt	nt
CC1CCc2c(sc(NS(=O)(=O)c3ccccc3)c2C(=O)OC(C)C)C1 (configuration not stated)	4.1	i	i	i
CCCCOc1ccc(Br)cc1CSC(=N)N	0.15	i	20%*	i
SMILES	KCNQ2 pot	KCNQ2 block	Kir21 confirm	HEK293 ctr	others
Cc1c(S(=O)(=O)N2CCN(c3cccc(C(F)(F)F)c3)CC2)c(=O)n(C)c(=O)n1C	9.6*	i	i	i	CHO-K1 Tl ctr=5.5*;KCNQ1 sel pot=51*;KCNQ2 pot conf=-22;Kir2-1 sel=-39
COc1ccccc1N1CCN(C(=O)CSc2nc(-c3ccco3)cc(C(F)(F)F)n2)CC1	12*	i	i	i	CHO-K1 Tl ctr=16*;KCNQ1 sel pot=13*;KCNQ2 pot conf=11*;Kir2-1 sel=-27;KCNQ2 W236L MoA=i
O=c1c2c3c(sc2nc(NCCOCCO)n1Cc1ccco1)CCCCC3	5.6*	i	i	i	CHO-K1 Tl ctr=-7;KCNQ1 sel pot=38*;KCNQ2 pot conf=-11;Kir2-1 sel=-38;KCNQ2 W236L MoA=6.1%*
Fc1cccc(Cl)c1-c1nnc2ccc(C(F)(F)F)cn12	nt	i	nt	nt
CCCCN(C(=O)c1ccco1)c1nnc(-c2cc(OC)c(OC)c(OC)c2)s1	0.04	i	nt	nt
O=c1[nH]c(COc2ccccc2)nc2ccccc12	nt	i	nt	nt
COc1ccc(Nc2ccnc3ccccc23)cc1	2	i	14%*	i
Cc1ccc(-c2nnc(-c3ccccc3)c(-c3ccccc3)n2)cc1	nt	i	nt	nt
Cc1ccc(C)c(CSCc2nc3ccccc3[nH]2)c1	nt	i	74%*	i
CC(C)(C)C(=O)NC(=S)NCc1ccccc1	nt	i	nt	nt
Cc1ccc(S(=O)(=O)N2CCCCC2)cc1NC(=O)Nc1ccc(Cl)cc1Cl	0.06	i	nt	nt
O=C(NCCO)C(=O)Nc1cc2c3c(c1)CC(=O)N3CCC2	nt	i	nt	nt
N#C/C(=C\c1ccc(F)c(Cl)c1)S(=O)(=O)c1ccccn1	nt	i	nt	nt
O=C(NC(=S)Nc1cccc(C(F)(F)F)c1)c1csnn1	18*	i	i	442%*	CHO-K1 Tl ctr=-18;KCNQ1 sel pot=-11;KCNQ2 pot conf=80*;Kir2-1 sel=-17;KCNQ2 W236L MoA=i
CC(C)(C)NCC(O)Cn1cc(C=O)c2ccccc21 (configuration not stated)	1.7	i	nt	nt
CCc1cc2c(N3CCN(C(=O)c4ccco4)CC3)ncnc2s1	5.7*	i	i	i	CHO-K1 Tl ctr=-8;KCNQ1 sel pot=36*;KCNQ2 pot conf=-18;Kir2-1 sel=-39
COC(=O)c1cccc(OCC(O)Cn2ccnc2)c1 (configuration not stated)	nt	i	nt	nt
COc1ccccc1NC(=O)CC(=O)c1cccc([N+](=O)[O-])c1	0.17	i	nt	nt
